Bioassay records (PubChem)
The list is not random: actives were taken first. Their share in the collection is about 1.7%.
TrxR1 substrate = substrates of rat thioredoxin reductase 1. O89049. purified TrxR1 substrate turnover, NADPH consumption readout. Potency, µM (titrated, usually from 114 µM), without a hit: at the highest dose activity change, negative = substrate turnover. 390,000 compounds, 0.01% hits. AID 588456; note: % is set by controls: 0 for no effect and ±100 for the full control effect; nearly all actives have a fitted effect of over 50% in size
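Rat TrxR1, dispensed at 90 nM, was prereduced with 400 uM NADPH (final) for 5 min at ~22 deg C, then incubated with compound 15 min before 400 uM selenite. A first-read NADPH fluorescence drop versus no-compound background flagged substrates.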
Anesthetic bind = binds horse apoferritin like a general anesthetic; apoferritin/1-aminoanthracene competitive binding, fluorescence; Potency, µM (doses to about 77.5 µM), for inactives: at the top dose activity change, negative = displacement, usual class: inhibitors; P02791; AID 485281; 350,000 compounds, 0.074% hits; note: % is set by controls: 0 for no effect and ±100 for the full control effect; nearly all actives have a fitted effect of over 20% in size
Target sequence (P02791 2-175 limits assumed): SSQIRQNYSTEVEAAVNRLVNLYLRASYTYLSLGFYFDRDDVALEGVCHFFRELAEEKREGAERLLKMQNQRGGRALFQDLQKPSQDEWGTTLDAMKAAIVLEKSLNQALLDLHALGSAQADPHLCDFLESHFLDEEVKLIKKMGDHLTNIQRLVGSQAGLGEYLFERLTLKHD
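Probe: 1-aminoanthracene (50% saturated, PBS). Protein: horse-spleen apoferritin, 10 uM. Incubation: 10 min, room temperature. Detection: 380 nm excitation, 535 nm emission. Analysis: normalized response, four-parameter Hill.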
TrxR1 inh = inhibitors of rat thioredoxin reductase 1 | AID 588453 | 390,000 compounds, 1% hits | recombinant rTrxR1, NADPH fluorescence consumption, selenite substrate | Potency, µM (highest dose often 114 µM), inactives show at the top dose activity change, negative = inhibition, actives largely listed as inhibitors | O89049; note: % is set by controls: 0 for no effect and ±100 for the full control effect; nearly all actives have a fitted effect of over 65% in size
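Rat TrxR1 (90 nM in the dispensed reagent) was pre-reduced with 400 uM NADPH for 5 min at room temperature, then incubated with compound for 15 min. After 400 uM selenite was added, NADPH fluorescence (Ex 340/Em 450 nm) was followed for 8 min.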
mIDH1 inhibitor = inhibitors of human mutant IDH1 R132H; O75874; IDH1-R132H enzyme, NADPH consumption, diaphorase/resazurin fluorescence; Potency, µM (highest dose often 76.6 µM), for inactives: at the highest dose activity change, negative = inhibition, usual class: inhibitors; 390,000 compounds, 0.093% hits; AID 602179; note: % is set by controls: 0 for no effect and ±100 for the full control effect; nearly all actives have a fitted effect of over 65% in size
Target sequence (O75874 whole entry R132H, stated change not applied): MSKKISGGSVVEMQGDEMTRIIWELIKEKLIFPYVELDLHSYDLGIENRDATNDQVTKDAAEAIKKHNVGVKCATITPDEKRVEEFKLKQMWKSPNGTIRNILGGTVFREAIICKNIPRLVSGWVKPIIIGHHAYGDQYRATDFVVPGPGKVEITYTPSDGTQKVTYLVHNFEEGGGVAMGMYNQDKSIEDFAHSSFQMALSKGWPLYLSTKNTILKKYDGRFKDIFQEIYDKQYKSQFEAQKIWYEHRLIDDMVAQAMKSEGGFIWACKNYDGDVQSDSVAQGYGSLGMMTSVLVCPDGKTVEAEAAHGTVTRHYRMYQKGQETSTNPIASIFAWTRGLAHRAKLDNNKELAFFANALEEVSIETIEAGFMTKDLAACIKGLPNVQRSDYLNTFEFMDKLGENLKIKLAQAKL
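IDH1-R132H (0.5 ug/mL dispensed) in pH 7.5 Tris buffer was preincubated 30 min with compound, then given a substrate mix of 0.016 mM NADPH and 2 mM alpha-KG for 80 min at room temperature; remaining NADPH was read by diaphorase/resazurin fluorescence.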
12-LOX inh = inhibitors of human 12S-lipoxygenase ALOX12 | P18054 | purified 12hLO, xylenol orange hydroperoxide absorbance | Potency, µM (doses to about 108 µM), inactives show at the top dose activity change, negative = inhibition, hits mostly inhibitors | 580,000 compounds, 1.1% hits; note: % is set by controls: 0 for no effect and ±100 for the full control effect
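Purified human 12hLO at 150 nM in 25 mM Hepes, 0.01% Triton X-100, pH 7.0, preincubated 15 min at room temperature with compound. Reaction started with 40 uM arachidonic acid, 30 min at room temperature. Hydroperoxide measured by Fe-xylenol orange, 573/405 nm absorbance ratio.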
GRP78 ERSR act = ER stress response induction in glioma | 420,000 compounds, 0.02% hits | U87-MG GRP78 promoter luciferase reporter, 16 h | AID 602332 | Potency, µM, inactives show top-dose activation, most hits filed as activators; note: series mostly up to about 76 µM; % of control where 0% means no effect; nearly all actives have a fitted effect of over 35% in size
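Stably transfected U87-MG human glioma cells carrying a GRP78-based luminescent sensor were seeded at 1000 cells/well, pin-dosed with compounds and incubated 16 h. Luciferase reagent was then added, and end-point luminescence was read after 10 min at room temperature.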
An asterisk follows results filed as active; ? = inconclusive; nt = no result given; ! = repeats disagree; [ ] = another dose, or the depositor's remark. Calls come from the whole dose curve; as a rule, active = well fitted curve in the direction sought with a large enough effect; inconclusive = small, poorly fitted or top-dose-only effect, or another doubt; inactive = no such curve, though single readings can be large; an effect the other way counts as inactive or inconclusive. Potency is the fitted concentration of half-maximal effect.

SMILES | TrxR1 substrate | Anesthetic bind | TrxR1 inh | mIDH1 inhibitor | 12-LOX inh | GRP78 ERSR act
COc1ccc(N2C(=O)/C(=C/c3cc(C)n(-c4ccc(C)cn4)c3C)C(=O)NC2=S)c(OC)c1 | -3% | ? | ? | -2% | 35µM* | 2%
CCC(C)N1C(=O)/C(=C\c2ccc(N3CCCCCC3)cc2)C(=O)NC1=S (stereo not drawn) | 5%[57.1 µM] | 0% | 8.9µM* | -1% | ? | -2%
Cc1ccc(S(=O)(=O)NCCNc2ccc([N+](=O)[O-])c3cccnc23)cc1 | nt | nt | nt | nt | 10% | nt
O=[N+]([O-])c1ccc(Cl)c([N+](=O)[O-])c1 | 1% | nt | 2.8µM* | -8% | -8% | -12%
CCOP(=O)(OCC)C(O)c1ccccc1 (stereo not drawn) | 2% | 4% | 21% | 8% | -82% | -2%
C=C1C(=O)OC2CC(C)C3C=CC(=O)C3(C)C(O)C12 (stereo not drawn) | -3%[57.1 µM] | nt | -54%[57.1 µM] | 6% | nt | -14%
CCOC(=O)C1(c2ccccc2)CCN(CCC(=O)Nc2ccc(OC)cc2)CC1 | nt | nt | nt | 2% | -8% | -3%
COc1ccc(OC)c(N2C(=O)/C(=C/c3ccco3)C(=O)NC2=S)c1 | -10% | -11% | 28µM* | 1% | nt | -7%
C=CCN1CCC2(CCC1=O)CN(C(=O)Cc1cccnc1)CCN2C (stereo not drawn) | nt | nt | nt | nt | 24% | nt
C=CCN1C(=O)/C(=C\c2ccc(N3CCOCC3)o2)C(=O)NC1=S | -18% | -4% | -27% | 3% | ? | -2%
Cc1ccc(OCCn2cccc2/C=C2/C(=O)NC(=O)N(Cc3ccco3)C2=O)cc1 | 4% | -20% | 40µM* | 1% | 35µM* | 3%
O=C(Cc1ccccc1)NC(Oc1ccccc1Cl)C(Cl)(Cl)Cl (stereo not drawn) | 10%[57.1 µM] | ? | ? | -2% | -11% | -4%
O=C(CNC(=O)c1ccc(Cl)cc1)OCC(=O)c1ccc2c(c1)OCCO2 | -6% | 10µM* | 8% | -1% | 12% | 4%
CN1C(=O)C(=Cc2ccc(Sc3ccccc3)o2)C(=O)N(C)C1=S | -3% | nt | 20µM* | -10% | -12% | -4%
Oc1cccc2cccnc12 | 6% | -6% | 13% | nt | 9.3µM*! | -4%
CC(C)(C)NCC(O)c1cc(Cl)c(N)c(C(F)(F)F)c1 (stereo not drawn) | nt | nt | nt | nt | nt | -5%
Cc1cccc(N2C(=O)/C(=C/c3ccc(CN(CCC#N)S(C)(=O)=O)o3)C(=O)NC2=S)c1 | -16% | 0% | 7.9µM* | -1% | 13µM* | -1%
CC(C)C[C@H]1C(=O)N2CCC[C@H]2[C@]2(O)O[C@](NC(=O)[C@@H]3C=C4c5cccc6[nH]cc(c56)C[C@H]4N(C)C3)(C(C)C)C(=O)N12 | 22% | nt | 16µM* | 11% | nt | -4%
CC(C)C(=O)NC(Oc1ccccc1Cl)C(Cl)(Cl)Cl (stereo not drawn) | -1%[57.1 µM] | ? | 8.9µM* | -8% | -8% | -5%
COc1ccccc1N1C(=O)NC(=O)/C(=C/c2ccc3c(c2)Cc2ccccc2-3)C1=O | 8% | -19% | ? | -9% | ? | 4%
Cc1ccc(N2C(=O)/C(=C/c3ccc(CN(CCC#N)S(C)(=O)=O)o3)C(=O)NC2=S)cc1C | nt | -20% | nt | nt | nt | nt
CCN1CCN(Cc2cc(Br)ccc2O)CC1 | 1% | -6% | 1% | -4% | 14% | -5%
Cc1cc(/C=C2\C(=O)NC(=O)N(Cc3ccco3)C2=O)c(C)n1-c1ccc(O)cc1 | -2% | ? | ? | 10% | 35µM* | 5%
CN(C)c1ccc(/C=C2\C(=O)NC(=O)N(Cc3ccc(F)cc3)C2=O)cc1 | -1% | -7% | ? | -9% | -30% | -2%
Cc1ccccc1N1C(=O)NC(=O)/C(=C\c2cnn(-c3ccccc3)c2)C1=O | 6% | -4% | ? | -2% | ? | -10%
SMILES | TrxR1 substrate | Anesthetic bind | TrxR1 inh | mIDH1 inhibitor | 12-LOX inh | GRP78 ERSR act
CC(C)CN1Cc2ccccc2-n2ccnc2C12CCN(C(=O)c1ccccn1)CC2 | nt | nt | nt | nt | 9% | nt
O=C1NC(=O)N(c2ccc3c(c2)OCO3)C(=O)/C1=C/c1ccsc1 | -12% | -7% | 35µM* | 4% | ? | -3%
Cc1cccc(-n2c(O)c(/C=N/Nc3nc4c(c(=O)n(C)c(=O)n4C)n3C)c(=O)[nH]c2=S)c1 | -22% | 1% | ? | 9% | 32µM* | -4%
Cn1cccc1/C=C1\C(=O)NC(=O)N(Cc2ccco2)C1=O | -2% | -17% | -27% | 1% | ? | -5%
CCc1ccc(N2C(=O)NC(=O)/C(=C/c3ccsc3)C2=O)cc1 | nt | -5% | nt | nt | nt | nt
COc1ccc(Cc2c(O)[nH]c(=S)[nH]c2=O)cc1 | -9% | 0% | -14% | -13% | 28µM* | -3%
CCCCN1C(=O)/C(=C/c2ccc(N3CCCCCC3)cc2)C(=O)NC1=S | nt | 9% | nt | nt | nt | nt
CC(C)NC(=O)OC[C@H]1C[C@@H]2CCN1C[C@@H]2c1cc(C2CCCC2)nc(-c2ccncc2)n1 | nt | nt | nt | nt | 28µM* | nt
CCOP(=O)(C1=C(O)C(=O)C(C(C)(C)C)=CC1=O)c1ccccc1 (stereo not drawn) | 8% | -11% | 4.5µM* | 1% | -125% | -3%
CC(C)c1ccc(N2C(=O)NC(=O)/C(=C/c3cnc(-c4ccccc4)nc3)C2=O)cc1 | 0% | 55% | 4µM* | -5% | 16µM* | 1%
C[N+]12CCC(CC1)C(C(O)(c1ccccc1)c1cccs1)C2 (stereo not drawn) | 8% | -7% | 21% | -4% | 45µM* | -2%
COc1ccccc1-n1c(-c2ccccc2)nc2ccccc2c1=O | 3% | -11% | 6%[57.1 µM] | 6% | 0% | -2%
NC1(c2ccccc2)CC1 | nt | nt | nt | nt | -4% | nt
Cc1cc(/C=C2/C(=O)NC(=O)N(c3ccccc3)C2=O)c(C)n1-c1ccc(F)cc1 | -12% | nt | -34% | 1% | -7% | -3%
C/C=C(/C)C(=O)O[C@H]1C(C)=C2[C@H]([C@@H]1OC(=O)CCCCCCC)[C@@](C)(OC(C)=O)C[C@H](OC(=O)CCC)[C@@]1(O)[C@H]2OC(=O)[C@@]1(C)O | ? | ? | ? | nt | 6% | 0.016µM*!
O=C1NC(=O)N(Cc2ccc(F)cc2)C(=O)/C1=C/c1cccs1 | 14%[57.1 µM] | -7% | 18µM* | 0% | 35% | -4%
O=C1NC(=O)N(c2ccc3c(c2)OCO3)C(=O)/C1=C/c1cccs1 | 1% | -6% | 45µM* | 0% | ? | -2%
Cc1cc(OCC(=O)N2CCN(CCc3ccncc3)CC2)ccc1Cl | -2% | 0% | ? | 6% | ? | -2%
O=C1NC(=S)N(C2CC2)C(=O)/C1=C/c1ccc2c(c1)CCN2CCCCl | -10% | -10% | 7.9µM* | ? | ? | 0%
Cc1cc(N2CCCCC2)ccc1C=C1C(=O)N(C)C(=S)N(C)C1=O | -1% | ? | 11µM* | 0% | ? | -3%
CCOC(=O)C1=C(N)Oc2c(c(=O)oc3ccccc23)C12C(=O)Nc1ccc(F)cc12 (stereo not drawn) | nt | nt | nt | nt | 5% | nt
